Among all 63,000 compounds or so, about 1,100 (1.7%) were called active.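 How the source made its calls: active means compounds whose percent cytotoxicity in the single-dose primary screen, scaled between solvent and toxic-drug controls, exceeds 50; inactive means the rest.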 The list comes from a sample in which actives are over-represented; it also holds similar structures and randomly drawn compounds. Entries with a potency or affinity are not part of this list.
Assay: cytotoxicity in KRAS-transformed pancreatic duct cells, primary screen, cell-based, fluorescence, HTS (AID 431);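 further: 0% = DMSO solvent wells and 100% = doxorubicin-treated wells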
Details: HPDE-C7K KRASV12 cells, Alamar Blue viability, 48 h; at 10 µM; active compounds read high

Row | SMILES | cytotoxicity
1 | CC(C)Sc1nc(NCc2ccco2)c2c3c(sc2n1)COC(C)(C)C3 | 68.5% (active)
2 | Cc1ccc(O)c(C(=O)c2cnc3c(c2)CN(CCC(C)C)C(=O)N3)c1 | -6% (inactive)
3 | Cn1c(-c2ccc3c(c2)OCO3)cnc1NCc1cccc(Cl)c1 | 63.6% (active)
4 | Cc1ccc(NC(=O)c2oc3ccccc3c2NC(=O)c2ccc3c(c2)OCO3)cc1 | -7.7% (inactive)
5 | CCc1cc(C(=O)Cc2nc3ccccc3[nH]2)c(O)cc1O | 20% (inactive)
6 | CCOc1ccc(Cc2nn[nH]n2)cc1 | -19.6% (inactive)
7 | N#CC1=C(N)C(C#N)(C#N)[C@H](c2ccoc2)[C@H]2CN(Cc3ccccc3)CC=C12 | 81.4% (active)
8 | C=C(C)COc1ccc(-c2[nH]ncc2-c2ccc(OC)c(OC)c2)c(O)c1 | 4.1% (inactive)
9 | Cc1cc(=O)oc2c(N)c(O)ccc12 | -2.8% (inactive)
10 | COc1ccc(OCC(=O)Nc2ccccc2C(=O)N2CCCC2)cc1 | -0.2% (inactive)
11 | CCc1nnc(NC(=O)CSc2nnc(COc3ccccc3)n2-c2ccc(C)cc2)s1 | 2.3% (inactive)
12 | COc1cc(/C=C/C2=NC(=O)C(C)(C)O2)ccc1O | 32.6% (inactive)
13 | COc1ccccc1-c1nnc(NC(=O)c2ccc(S(=O)(=O)N(C)C)cc2)o1 | -3.2% (inactive)
14 | Cc1noc(C)c1COC(=O)c1ccc2c(c1)OCCO2 | 4.7% (inactive)
15 | Cc1cc(C)nc(SC(C)C(=O)Nc2ccc(S(N)(=O)=O)cc2)n1 (stereo not given) | -10.7% (inactive)
16 | Cc1cccc(N2CCN(C(=O)c3ccc(Cl)c(S(=O)(=O)NCc4ccco4)c3)CC2)c1C | 55.9% (active)
17 | CSc1ccc2[nH]c(=O)cc(C)c2c1 | -15.6% (inactive)
18 | O=C(Nc1ccc(F)cc1Cl)c1ccc2c(=O)n3c(nc2c1)CCCCC3 | -3.1% (inactive)
19 | COc1ccccc1C(=O)Nc1nc2ccc(S(C)(=O)=O)cc2s1 | -0.1% (inactive)
20 | COc1ccc(NC(=O)CSC2=C(C#N)C(c3ccco3)C3=C(CCCC3=O)N2)c(OC)c1 (stereo not given) | -2.7% (inactive)

Row | SMILES | cytotoxicity
21 | COc1ccc(N2CCN(C(c3ccccc3)c3nnnn3Cc3ccc(F)cc3)CC2)cc1 (stereo not given) | -7.5% (inactive)
22 | CCCn1nc(NC(=O)c2cccs2)c2cc3cc(OC)ccc3nc21 | -25.3% (inactive)
23 | CC(C)CCn1c(NCCc2ccccc2)nc2c1c(=O)n(C)c(=O)n2C | 0.9% (inactive)
24 | c1ccc(Nc2nc(N3CCCCC3)nc(N3CCNCC3)n2)cc1 | 75.8% (active)
25 | O=S(=O)(c1ccc(F)cc1)N1CCN(c2ncnc3c2cnn3-c2ccccc2)CC1 | -6.5% (inactive)
26 | COc1ccc(-c2oc3ncn(CCN4CCOCC4)c(=N)c3c2-c2ccc(OC)cc2)cc1 | 17.3% (inactive)
27 | Nc1c(C(=O)N2CCCCC2)sc(=S)n1-c1ccccc1 | -4.9% (inactive)
28 | O=C(NCCc1ccccc1)c1cnn2c(C(F)F)cc(C3CC3)nc12 | 6.9% (inactive)
29 | CCOC(=O)c1[nH]c2c(c1C)C(=O)CC(c1ccco1)C2 (stereo not given) | 59.2% (active)
30 | O=C(Nc1ccc(CN2CCOCC2)cc1)c1cc2ccccc2o1 | 5.8% (inactive)
31 | O=C(Nc1ccc(-c2noc(CCc3ccccc3)n2)cc1)c1cccnc1 | 47% (inactive)
32 | Nc1ccc(N2CCCCC2)cc1N1CCCCC1 | 34.3% (inactive)
33 | COc1ccccc1NC(=O)Cc1noc(CSc2cc(C)c3ccccc3n2)n1 | -4.4% (inactive)
34 | O=C1c2ccccc2S(=O)(=O)N1Cc1nc2ccccc2s1 | 3.2% (inactive)
35 | O=C(NCC1CCCO1)C1C2C=CC3(CN(Cc4cccs4)C(=O)C13)O2 (stereo not given) | -19.1% (inactive)
36 | COc1ccccc1NC(C)=O | -2.1% (inactive)
37 | Oc1c(CN2CCCCC2)cc(COCc2ccccc2)c2cccnc12 | 2.2% (inactive)
38 | O=C(C1CCN(S(=O)(=O)c2cccc3cccnc23)CC1)N1CCN(C2CCCCC2)CC1 | 8.4% (inactive)
39 | CCOc1ccccc1N1CCN(c2nc(N)c(C#N)c(CC#N)c2C#N)CC1 | -11.4% (inactive)
40 | N#Cc1nc(-c2ccc(OCc3ccccc3)cc2)oc1NCCN1CCOCC1 | 12.8% (inactive)

Row | SMILES | cytotoxicity
41 | CCCC(=O)NC(c1ccco1)c1cc(Cl)c2cccnc2c1O (stereo not given) | 59.2% (active)
42 | CCc1ccc(CCC(=O)Nc2sc3c(c2C#N)CCCC3)o1 | 73.8% (active)
43 | Cc1cc(N2C(=O)C(O)=C(C(=O)c3ccco3)C2c2cccnc2)no1 (stereo not given) | -10.4% (inactive)
44 | Cc1cc(-c2nn3c(-c4ccccc4)nnc3s2)c2ccccc2n1 | -2.8% (inactive)
45 | Cc1nc2c3c(-c4ccccc4)c(-c4ccccc4)oc3ncn2n1 | 1% (inactive)
46 | CCC(=O)c1ccc(O)cc1 | -12% (inactive)
47 | N#C/C(C(N)=O)=c1/ccc2c(c1)N1C3=C(CCCC3)CC3CCCCC31N=2 (stereo not given) | 66.4% (active)
48 | COc1ccc(-c2nc(N)ncc2Oc2ccccc2Br)c(O)c1 | 3.7% (inactive)
49 | COc1cccc(C2/C(=C(\O)c3ccc(OC)c(OC)c3)C(=O)C(=O)N2c2cc(C)on2)c1 (stereo not given) | 19.3% (inactive)
50 | O=C(CSc1nnc(-c2cc3ccccc3cc2O)n1Cc1ccco1)c1ccc(F)cc1 | 13.1% (inactive)
51 | Cc1cc(C)nc(NC(=O)c2cccc(Cl)c2)n1 | -1.9% (inactive)
52 | Cc1ccccc1-n1c(C)nnc1SCC(=O)N1CC(=O)Nc2ccccc21 | -8.9% (inactive)
53 | COc1ccc(-n2nnnc2S(=O)(=O)Cc2ccc(C(=O)O)cc2)cc1 | 2.6% (inactive)
54 | Cc1ccccc1-n1c(C)nnc1SCC(=O)NCC1CCCO1 (stereo not given) | -1.6% (inactive)
55 | COc1ccc(C2C3=C(Nc4ncnn42)c2ccccc2CCC3)cc1 (stereo not given) | -11.9% (inactive)
56 | COc1cc2c(cc1NC(=O)CN1C(=O)NC3(CCc4ccccc43)C1=O)oc1ccccc12 (stereo not given) | 55% (active)
57 | COc1cc(C2C(C(=O)OC(C)C)=C(C)Nc3[nH]c(=O)[nH]c(=O)c32)ccc1O (stereo not given) | -5.8% (inactive)
58 | CCc1sc(C(=O)NC)cc1Br | -2.9% (inactive)
59 | CCOc1cc(C)c(Cl)cc1S(=O)(=O)n1cnc2ccccc21 | 7.1% (inactive)
60 | Cc1cc(Nc2cccc(C)c2C)n2nc(C)nc2n1 | 9% (inactive)

Reference: PubChem BioAssay AID431 (Sanford-Burnham Center for Chemical Genomics, 2006)
